# What was measured:
# [1] = test system: LEGO organoid PTCC (PTEN-/-; TP53-/-; CDKN2A-/-; CDKN2B-/-); test: bioluminescence (viable cell) signal fold change after vs before treatment, normalised to DMSO (ratio); higher = more tumour cell growth / less inhibition; conditions: 10 µM; treatment time 6 days
# Experimental: (§1)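 Luc2-labelled iPSC-derived glioblastoma-like organoids (LEGOs, genotypes PT = PTEN-/-;TP53-/-, PTCC = plus CDKN2A/B-/-, PTN = plus NF1-/-) were treated with 10 uM drug for 6 days (applied every other day) at 37 C. Bioluminescence imaging was done before treatment and 2 days after the last dose. BLI signals were normalised to the DMSO control on the same day and then to the pre-treatment signal (N=3).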
# [2] = test system: LEGO organoid PTN (PTEN-/-; TP53-/-; NF1-/-); test: as above; conditions: 10 µM; treatment time 6 days
# Experimental: as §1
Compound,bioluminescence [1],bioluminescence [2]
CCCCN1CCCCC1C(=O)Nc1c(C)cccc1C.Cl (centres undefined) [Bupivacaine hydrochloride],1.22,0.809
CN(C/C=C/C#CC(C)(C)C)Cc1cccc2ccccc12 [Terbinafine],1.04,2.32
Cc1ccccc1C(OCCN(C)C)c1ccccc1.Cl (centres undefined) [Orphenadrine hydrochloride],1.18,1.59
CCCC(CCC)C(=O)O.CCCC(CCC)C(=O)[O-].[Na+] [Divalproex Sodium],0.404,0.401
Cc1cc(C)cc(OCC2CNC(=O)O2)c1 (centres undefined) [Metaxalone],1.35,1.62
CCc1nn(CCCN2CCN(c3cccc(Cl)c3)CC2)c(=O)n1CCOc1ccccc1.Cl [Nefazodone hydrochloride],1.12,0.52
CCCN(CCC)CCc1cccc2c1CC(=O)N2.Cl [Ropinirole hydrochloride],1.02,0.313
COc1cccc2c1C(=O)c1c(O)c3c(c(O)c1C2=O)C[C@@](O)(C(=O)CO)C[C@@H]3O[C@H]1C[C@H](N)[C@@H](O)[C@H](C)O1.Cl [Epirubicin hydrochloride],0,0.00894
Cc1cn([C@H]2C[C@H](N=[N+]=[N-])[C@@H](CO)O2)c(=O)[nH]c1=O [Zidovudine],1.35,3.76
C=CC(=O)Nc1cc(Nc2nccc(-c3cn(C)c4ccccc34)n2)c(OC)cc1N(C)CCN(C)C [Osimertinib],0.0861,0.0227
OCCN1CCN(CCCN2c3ccccc3Sc3ccc(Cl)cc32)CC1 [Perphenazine],0.615,1.74
N[C@H]1CONC1=O [L-Cycloserine],1.26,0.884

# From the supplement of paper PMC10811239
